Inconclusive results are not listed. Calls of active or inactive are those of the source. Unless noted, the call rests on the fitted dose curve; in most records, active means well fitted curve in either direction with a large enough effect (not every such curve was filed as active); inconclusive means small, poorly fitted or top-dose-only effect, or another doubt; inactive means flat fitted curve, though single readings scatter.
Experiments:
[1] = AP1 Signaling Pathway (AID 357); conditions: ME-180 AP-1-bla reporter, EGF-induced, beta-lactamase ratio, 5 h; at 17.2 µM (top of the series) unless noted;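 further: ME-180 reporter cells stimulated with EGF at its EC50 level; on the % scale 0 is the no-effect control and ±100 the full control effect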
Outline: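 Read-out was the 460nm/530nm emission ratio (excitation 405nm) after CCF4 loading for 2.5 hours at room temperature. Cells carried an AP-1-driven beta-lactamase reporter, were stimulated with EC50 EGF plus compound for 5 hours, and AC50 values came from titrations.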

[2] = NFAT Signaling Pathway (AID 444); conditions: Jurkat NFAT-bla M1, carbachol, beta-lactamase ratio, 5 h; at 17.2 µM (top of the series) unless noted;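 further: carbachol stimulus at about its EC50 of 1 µM final; on the % scale 0 is the no-effect control and ±100 the full control effect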
Outline: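 Read-out: CCF4 FRET ratio (460 nm/530 nm) after 1 h RT dye loading, used for %activity and AC50 from titration series. Cells: Jurkat NFAT-β-lactamase/M1 line, treated with compound plus 1 uM carbachol for 5 h, 37 °C.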

[3] = Stat Signaling Pathway (AID 446);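 further: ME-180 cervical cancer cells given 40 pM IL-6 alongside compound; SIE-controlled beta-lactamase reporter measured as 460/530 nm FRET emission ratio; on the % scale 0 is the no-effect control and ±100 the full control effect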
Outline: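 Reporter line: ME-180 cervical carcinoma, SIE-beta-lactamase. Treatment: compound with 40 pM IL-6, 5 hrs, 37 C, in low-serum OPTI-MEM with 10 mM HEPES pH 7.3. Detection: 460/530 nm fluorescence.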

[4] = target: Glucocorticoid receptor (Homo sapiens) (UniProt P04150); assay: GR-GFP Redistribution (AID 450;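 active means compounds whose dose series gives a full or clear partial fitted curve of increased nuclear translocation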; further: potency means the concentration at half of the fitted maximal effect); conditions: U2OS GR-GFP nuclear translocation, laser cytometry, 2 h
Chain of Glucocorticoid receptor (Homo sapiens) (P04150 whole entry, looked up): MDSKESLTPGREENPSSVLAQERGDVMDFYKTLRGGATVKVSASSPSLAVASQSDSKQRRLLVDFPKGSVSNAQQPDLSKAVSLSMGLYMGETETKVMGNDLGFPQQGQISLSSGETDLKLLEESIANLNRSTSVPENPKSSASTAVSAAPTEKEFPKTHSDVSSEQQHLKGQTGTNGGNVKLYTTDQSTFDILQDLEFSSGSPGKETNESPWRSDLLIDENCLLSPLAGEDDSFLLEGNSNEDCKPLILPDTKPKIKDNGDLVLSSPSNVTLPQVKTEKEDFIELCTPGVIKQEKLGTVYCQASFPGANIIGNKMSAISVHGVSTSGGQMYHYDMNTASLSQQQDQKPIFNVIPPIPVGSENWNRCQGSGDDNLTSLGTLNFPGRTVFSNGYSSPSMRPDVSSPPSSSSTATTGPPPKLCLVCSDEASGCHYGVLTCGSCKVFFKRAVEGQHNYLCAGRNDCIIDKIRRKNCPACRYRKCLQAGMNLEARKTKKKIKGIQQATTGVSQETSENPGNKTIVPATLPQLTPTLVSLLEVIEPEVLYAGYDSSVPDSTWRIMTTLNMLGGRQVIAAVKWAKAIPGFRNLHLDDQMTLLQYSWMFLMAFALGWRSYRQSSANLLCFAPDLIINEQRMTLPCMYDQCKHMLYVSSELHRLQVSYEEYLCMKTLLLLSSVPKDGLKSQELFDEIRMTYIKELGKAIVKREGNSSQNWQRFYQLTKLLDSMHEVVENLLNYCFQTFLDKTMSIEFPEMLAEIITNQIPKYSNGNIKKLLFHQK

CCOc1ccc(Cc2c(O)[nH]c(=O)[nH]c2=O)cc1
inactive: activity change, negative = inhibition [1] -3.54% | activity change, negative = inhibition [2] 3.49% | outcome [3] | Potency [4] > 20.6 µM

COC(=O)C(O)(c1c[nH]c2ccccc12)C(F)(F)F (stereo not drawn)
inactive: activity change, negative = inhibition [1] -14.1% | activity change, negative = inhibition [2] -8.45% | outcome [3] | Potency [4] > 20.6 µM

CN(C)CCOC(=O)c1cn(Cc2ccccc2)c2ccccc12
inactive: activity change, negative = inhibition [1] 16% | activity change, negative = inhibition [2] -13.6% | outcome [3] | Potency [4] > 20.6 µM

CCn1c(O)c(C(=O)CC2NCCc3ccccc32)c(=O)n(CC)c1=S (stereo not drawn)
inactive: activity change, negative = inhibition [1] 5.38% | activity change, negative = inhibition [2] 22.3% | outcome [3] | Potency [4] > 20.6 µM

COc1ccc(C2SCC(=O)Nc3c2c(=O)[nH]n3C2CCCCCC2)cc1 (stereo not drawn)
inactive: activity change, negative = inhibition [1] -18.2% | activity change, negative = inhibition [2] 1.93% | outcome [3] | Potency [4] > 20.6 µM

CC(C)Cc1[nH]c(=O)c(C#N)c2c1CCC2
inactive: activity change, negative = inhibition [1] 8.3% | activity change, negative = inhibition [2] 18.5% | outcome [3] | Potency [4] > 20.6 µM

CC1(C)NCCN2C(=O)CSC21 (stereo not drawn)
inactive: activity change, negative = inhibition [1] 17.6% | activity change, negative = inhibition [2] 0.762% | outcome [3] | Potency [4] > 20.6 µM

OC1(c2ccc(F)cc2)CCNC1 (stereo not drawn)
inactive: activity change, negative = inhibition [1] 7.87% | activity change, negative = inhibition [2] -14.3% | outcome [3] | Potency [4] > 20.6 µM

CCCCCCn1c(O)c(C=NCCN2CCCCC2)c(=O)[nH]c1=O
inactive: activity change, negative = inhibition [1] 10.2% | activity change, negative = inhibition [2] 4.87% | outcome [3] | Potency [4] > 20.6 µM

O=c1[nH]c(=O)n(-c2cccc(Cl)c2)c(O)c1C=NCCN1CCCCC1
inactive: activity change, negative = inhibition [1] -0.739% | activity change, negative = inhibition [2] -1.95% | outcome [3] | Potency [4] > 20.6 µM

CC(=C1C(=O)c2ccccc2C1=O)N1CCN(CCN=Cc2c(O)n(C)c(=O)n(C)c2=O)CC1
inactive: activity change, negative = inhibition [1] -15.2% | activity change, negative = inhibition [2] -5.34% | outcome [3] | Potency [4] > 20.6 µM

CN(C)CCc1nn[nH]n1
inactive: activity change, negative = inhibition [1] 1.85% | activity change, negative = inhibition [2] -0.26% | outcome [3] | Potency [4] > 20.6 µM

O=C1c2ccccc2C(=O)N1Cc1nc2ccccc2c(=O)n1-c1cccnc1
inactive: activity change, negative = inhibition [1] 24% | activity change, negative = inhibition [2] -3.03% | outcome [3] | Potency [4] > 20.6 µM

Cc1ccc(C)c(C2(O)CC(C)N(C)CC2C)c1 (stereo not drawn)
inactive: activity change, negative = inhibition [1] 22.9% | activity change, negative = inhibition [2] 9.11% | outcome [3]

CCOc1ccc(-n2c(O)c(C=NCCN3CCNCC3)c(=O)[nH]c2=O)cc1
inactive: activity change, negative = inhibition [1] 9.57% | activity change, negative = inhibition [2] 0.77% | outcome [3] | Potency [4] > 20.6 µM

COc1cccc(CN2CCN(C(=O)COc3ccc4ccccc4c3)CC2)c1
inactive: activity change, negative = inhibition [1] 2% | activity change, negative = inhibition [2] 13.9% | outcome [3] | Potency [4] > 20.6 µM
